Screening results: PubChem, National Center for Advancing Translational Sciences (NCATS)
Only some compounds are listed: those with a hit (about 0.38% of all), similar ones and a draw of the others.
EPAC1 antagonist – blocks human EPAC1 exchange factor | Potency, µM (doses to about 115 µM), usual class: inhibitors | EPAC1 GEF assay, Rap1b-BODIPY-GDP exchange fluorescence | 0.14% of 360,000 active | O95398; note: nearly all actives have a fitted effect of over 50% in size
Target sequence (O95398 whole entry, looked up): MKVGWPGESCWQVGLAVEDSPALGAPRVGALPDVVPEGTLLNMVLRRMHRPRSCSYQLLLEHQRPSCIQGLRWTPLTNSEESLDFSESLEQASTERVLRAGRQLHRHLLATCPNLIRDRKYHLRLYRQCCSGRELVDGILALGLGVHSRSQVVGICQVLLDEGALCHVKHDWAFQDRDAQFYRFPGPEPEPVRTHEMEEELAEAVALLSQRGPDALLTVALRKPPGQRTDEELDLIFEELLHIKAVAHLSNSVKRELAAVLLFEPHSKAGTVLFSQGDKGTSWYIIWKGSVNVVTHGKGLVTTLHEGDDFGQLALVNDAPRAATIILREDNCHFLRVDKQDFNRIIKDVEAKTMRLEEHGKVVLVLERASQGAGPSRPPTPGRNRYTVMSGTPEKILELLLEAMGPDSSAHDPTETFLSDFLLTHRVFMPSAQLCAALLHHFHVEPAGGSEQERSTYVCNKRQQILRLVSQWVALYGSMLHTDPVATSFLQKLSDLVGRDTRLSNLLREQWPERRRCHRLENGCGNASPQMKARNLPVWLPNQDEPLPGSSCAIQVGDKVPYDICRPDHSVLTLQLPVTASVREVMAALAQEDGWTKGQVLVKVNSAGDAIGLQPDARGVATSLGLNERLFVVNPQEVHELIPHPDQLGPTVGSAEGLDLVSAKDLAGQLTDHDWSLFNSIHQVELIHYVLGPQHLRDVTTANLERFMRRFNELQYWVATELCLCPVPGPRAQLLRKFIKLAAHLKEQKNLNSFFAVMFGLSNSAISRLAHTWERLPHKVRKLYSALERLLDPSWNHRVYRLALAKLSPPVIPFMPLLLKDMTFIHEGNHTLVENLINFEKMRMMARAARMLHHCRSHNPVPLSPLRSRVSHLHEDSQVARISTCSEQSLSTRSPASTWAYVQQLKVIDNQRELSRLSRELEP
EPAC2 antag – blocks human EPAC2 exchange factor | Q8WZA2 | EPAC2 GEF exchange of Rap1B-BODIPY-GDP, fluorescence | Potency, µM (titrated, usually from 114 µM), hits mostly inhibitors | 0.18% of 360,000 active | AID 720708; note: nearly all actives have a fitted effect of over 45% in size
EPAC1 agonist – agonists of human EPAC1; 0.073% of 360,000 active; EPAC1 agonist qHTS, biochemical assay; response scale: 100% = response to 6.5 mM cAMP; Potency, µM (doses to about 154 µM), usual class: activators; note: nearly all actives have a fitted effect of over 60% in size
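Read-out is the fluorescence drop as BODIPY-GDP leaves Rap1B (480 nm excitation, 540 nm emission), recorded every 5 minutes over 30 minutes. Reactions held 100 nM EPAC1, 250 nM Rap1B–BODIPY-GDP and 50 uM GDP, with 6.5 mM cAMP setting full activation.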
EPAC2 agonist – activates human EPAC2 exchange factor. Q8WZA2. EPAC2 activation, biochemical qHTS; response scale: 100% = 6.5 mM cAMP response. Potency, µM (doses to about 154 µM), hits mostly activators. 0.079% of 360,000 active. AID 720711; note: nearly all actives have a fitted effect of over 50% in size
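Nucleotide exchange monitored as fluorescence drop when BODIPY-GDP leaves Rap1B. Reaction: 100 nM EPAC2, 250 nM RAP1B-BODIPY-GDP, 50 uM GDP, room temperature, kinetic read over 30 min. Activity expressed relative to 6.5 mM cAMP.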
Of the large screens only hits and unclear results are named; the others gave an inactive call. Calls come from the whole dose curve; as a rule, active = well fitted curve in the direction sought with a large enough effect; inconclusive = small, poorly fitted or top-dose-only effect, or another doubt; inactive = no such curve, though single readings can be large; an effect the other way counts as inactive or inconclusive.

Cc1c(C)c2ccc(OCC(=O)Nc3ccc(S(N)(=O)=O)cc3)c(C)c2oc1=O	EPAC1 antagonist 71µM
COc1ccc2c(c1)OC[C@H]1[C@H]2N2C(=O)CN(CCc3c[nH]c4ccccc34)C(=O)[C@@]2(C)[C@H]1c1ccccc1	none
O=C1C(=C(I)I)c2ccccc2-c2ccccc21	EPAC1 antagonist 25.1µM, EPAC2 antag inconclusive, EPAC2 agonist inconclusive
CC(/C=C1\SC(=S)N(NS(=O)(=O)c2ccc(C)cc2)C1=O)=C\c1ccccc1	EPAC1 antagonist 40µM, EPAC2 antag 35µM
O=C(COC(=O)c1c2c(nc3ccccc13)/C(=C/c1ccco1)CC2)NC1CCCC1	EPAC1 antagonist inconclusive
CCN(CC)c1ccc(/C=C(\C#N)C(=O)c2ccc(Br)cc2)cc1	EPAC1 agonist 112µM, EPAC2 agonist 100µM
O=C1NN(c2ccccc2)C(=O)/C1=C/c1ccc(-c2ccc(C(=O)O)cc2)o1	none
CN(C)c1ccc(C=c2c3ccccc3n3c2c2ccccc2[n+]3C)cc1	EPAC1 antagonist 50.1µM, EPAC2 antag 44.7µM, EPAC2 agonist inconclusive
O=C(CCc1nc(-c2ccc(F)cc2)no1)Nc1cccc(C(=O)NC2CC2)c1	none
CS(=O)(=O)c1ccc(NS(=O)(=O)c2ccc(Cl)c(C(=O)NCc3ccco3)c2)cc1	none
O=S1(=O)C=C(Oc2ccc3ccccc3c2)c2ccccc21	EPAC2 antag 25µM
O=C1CSC(c2ccccn2)N1c1ccc(Cl)c(Cl)c1 (stereo not drawn)	none
COc1ccccc1NS(=O)(=O)c1ccc2ccccc2c1	EPAC2 antag 13µM
COc1ccc(N(C(=O)c2snc(C(N)=O)c2N)C(C(=O)NC2CCCC2)c2cccs2)cc1OC (stereo not drawn)	EPAC1 antagonist 50µM
